An excerpt weighted towards active compounds, which were near 7.3% of everything screened.
HCV inh: HCV inhibition. Huh7.5.1 HCVcc-Cre infection, luciferase reporter, 44 h. Potency, µM (titrated, usually from 41.8 µM), inactives show at the top dose activity change, negative = inhibition, usual class: inhibitors. 340,000 compounds, 3.4% hits. AID 651820; also: potency is read from the fitted curve at half-maximal effect
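Reporter virus HCVcc-Cre (~0.5 moi) infects cells exposed to compound; seeding density 1,000 cells/well with 4 h settling beforehand. Luminescence, 15 sec read, taken 44 h post-infection following a 15 min RT substrate incubation.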
FMDV inh: blocks foot and mouth disease virus. 410,000 compounds, 1.2% hits. Potency, µM (series often up to 57.9 µM), for the others: at the top dose activity change, negative = inhibition, hits mostly inhibitors. FMDV antiviral cell-based qHTS; calls by dose curve; tested in HEK293T cells; also: read-out not given here; potency is read from the fitted curve at half-maximal effect; nearly all actives have a fitted effect of over 45% in size
AmpC inh detg: inhibitors of E. coli AmpC beta-lactamase with detergent. 370,000 compounds, 0.041% hits. Potency, µM (doses to about 114 µM), for the others: at the top dose activity change, negative = inhibition, hits mostly inhibitors. AmpC hydrolysis of nitrocefin, absorbance 480 nm, 0.01% Triton. P00811;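 also: potency is read from the fitted curve at half-maximal effect; 0% = no-compound wells and -100% = no-enzyme wells; nearly all actives have a fitted effect of over 25% in size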
Target sequence (P00811 whole entry, looked up): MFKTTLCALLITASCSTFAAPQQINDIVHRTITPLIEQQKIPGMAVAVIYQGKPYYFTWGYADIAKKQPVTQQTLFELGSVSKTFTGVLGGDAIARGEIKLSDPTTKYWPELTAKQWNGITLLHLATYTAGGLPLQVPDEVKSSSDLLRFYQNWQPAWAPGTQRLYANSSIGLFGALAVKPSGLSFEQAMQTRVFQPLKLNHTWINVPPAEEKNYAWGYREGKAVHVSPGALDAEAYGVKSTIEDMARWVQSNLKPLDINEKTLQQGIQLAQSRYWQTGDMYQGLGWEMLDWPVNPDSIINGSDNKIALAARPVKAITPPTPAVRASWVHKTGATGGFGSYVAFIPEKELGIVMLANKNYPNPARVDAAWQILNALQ
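AmpC (5.3 nM in the dispensed reagent) in 20 mM phosphate pH 7.0 with 0.01% (detergent screen) or 0.0001% Triton X-100 was preincubated with compounds for 15 min at room temperature. Nitrocefin was then added from an 800 uM solution, and hydrolysis was followed at 480 nm.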
HCMV inh: blocks human cytomegalovirus replication; HFF cells, HCMV-luciferase reporter, 72 h; active compounds read low; activity change, negative = inhibition, % at 57.5 µM; 410,000 compounds, 4.5% hits; AID 1259415; in the data active = activity change below about -60%; inconclusive = no clear call, values can overlap the other calls; inactive = above about -39%
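Cell-based, HFFs, 1000 cells/well, 16 h 37C; cpds in DMSO + HCMV-luc, MOI 1 PFU/cell; 72 h 37C; OneGlo luminescence after 5 min RT; norm. to buffer vs Salinomycin 10uM.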
AmpC no deterg: inhibitors of E. coli AmpC beta-lactamase without detergent | 330,000 compounds, 0.52% hits | AmpC nitrocefin hydrolysis, absorbance 480 nm, 0.0001% Triton | AID 485341 | Potency, µM (doses to about 57.1 µM), for the others: at the highest dose activity change, negative = inhibition, hits mostly inhibitors | P00811;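 also: potency is read from the fitted curve at half-maximal effect; plate controls were no compound for no effect and no enzyme for full effect; nearly all actives have a fitted effect of over 20% in size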
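20 mM phosphate pH 7.0 + 0.01% (detergent screen) or 0.0001% Triton X-100; 5.3 nM AmpC reagent; cpd preinc 15 min RT; nitrocefin (800 uM stock) to start; A480 q20 s × 4 min; Activity was normalised to no-enzyme and no-compound control wells.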
Numbers without * were called inactive; ? = inconclusive; . = not tested or not shown; + = active, no number; [ ] = dose if it differs, or a comment. Unless noted, calls follow the shape of the dose curve; as a rule, active = well fitted curve in the direction sought with a large enough effect; inconclusive = small, poorly fitted or top-dose-only effect, or another doubt; inactive = no such curve, though single readings can be large; an effect the other way counts as inactive or inconclusive. Unless noted, % is scaled to controls: 0 for no effect and ±100 for the full control effect.

SMILES | HCV inh | FMDV inh | AmpC inh detg | HCMV inh | AmpC no deterg
COc1cc(OC)c(C(=O)O/N=C(\N)c2ccccn2)cc1OC | -10% | 57% | 5% | 57 | -19%
CCOC(=O)CNc1ncnc2c1nnn2C | . | -8% | 1% | -25 | .
COc1ccccc1-c1nn2c(=O)cc(CN3CCN(C(=O)/C=C/c4ccccc4)CC3)nc2s1 | . | -13% | -1% | 17 | .
Cc1ccccc1NC(=O)Cc1nnc(SCC(=O)N2CCOCC2)n1C | 22% | -14% | 2% | 11 | -8%
CCc1ccc(NC(=O)c2ccc(F)c(S(=O)(=O)NCC3COc4ccccc4O3)c2)cc1 (stereo not drawn) | ? | -27% | ? | -91* | -19%
COc1cc(-c2nc3sccn3c2Nc2cccc(C)c2)ccc1O | . | -1% | -9% | 80 | .
NS(=O)(=O)c1ccc(CCNCc2cc(Br)ccc2OCc2ccccc2)cc1 | 11µM* | ? | -5% | -66* | -47%
CCOc1cccc(NC(=O)c2ccc(S(=O)(=O)N(C)C)cc2)c1 | ? | -26% | ? | -36 | -23%
CSc1ccccc1OCc1cc(C(=O)N2CCc3[nH]cnc3C2c2ccccn2)no1 (stereo not drawn) | -17% | -20% | -2% | -60* | 143%
O=C(COC(=O)C12CC3CC(CC(C3)C1)C2)Nc1ccc2[nH]c(=O)[nH]c2c1 | 4% | 27% | -2% | . | ?
Cc1cc(Cl)c(S(=O)(=O)NCC2CCCO2)cc1OCC(=O)NC1CCCCC1 (stereo not drawn) | 12% | 3% | -15% | -93* | 32%
Cc1cccc(Nc2ccccc2C(=O)O)c1C | 2%[8.37 µM] | -14% | -10% | -63* | -13%
Cc1ccc(-c2nnc(N3CCN(C(=O)COc4cccc(C)c4)CC3)c3ccccc23)cc1 | ? | 25µM* | -9% | -34 | 50%
CC1=C(C(=O)Nc2cccc(C(=O)NC3CCCC(C)C3C)c2)SCCO1 (stereo not drawn) | 13µM* | -22% | -6% | 0 | -1%
CCN(CC)CCCN=C1N[C@@H](c2cccc(C(F)(F)F)c2)C(C(=O)OC)=C(C)N1CC | 10µM* | -4% | . | ? | 27%
COc1ccc(-c2nc(NCCN(C)C)nc3ccsc23)c(C)c1 | . | -4% | . | -12 | .
COc1cccc(CCNC(=O)CCc2nnc(Cc3cc(OC)ccc3OC)o2)c1 | 4% | 42% | ? | -9 | 47%
O=C(NCc1ccccc1Cl)c1ccc2c(O)c(S(=O)(=O)c3ccccc3)c(=O)[nH]c2c1 | . | -7% | -1% | 6 | .
CCOc1ccc(NC(=O)c2ccc(NC(=O)c3ccccc3Br)cc2)cc1 | 5µM* | 1% | -18% | -16 | -29%
O=C(CCc1ccc(S(=O)(=O)N2CCOCC2)cc1)Nc1nc(COc2ccccc2)cs1 | ? | 14µM* | 4% | -93* | -26%
COc1cccc(CNC(=O)C(CC(C)C)NC(=O)c2ccccc2C)c1 (stereo not drawn) | ? | 3% | 4% | . | -2%
CCOc1ccc(Oc2ccccc2NC(=O)CN2C(=O)NC3(CCCC3)C2=O)cc1 | -5% | 1% | -13% | -9 | -2%
O=C(CCC(=O)Nc1ccc(Br)cc1)N/N=C/c1ccc(O)cc1 | -23% | -21% | -14% | -13 | -27%
COc1cc(S(=O)(=O)NCC2(N3CCCCC3)CCCCC2)ccc1NC(C)=O | 26% | -11% | 0% | -98* | -11%
Cc1nn(-c2ccccc2Cl)c(Cl)c1/C=N/Nc1nc2ccccc2s1 | 1% | 0.0009µM* | ? | -94* | -25%
Cc1ccc(-n2nnnc2SCC(=O)Nc2sc(C)c(C)c2C#N)cc1C | 22% | . | -2% | 61 | 0.32µM*
O=c1c2ccccc2nc(/C=C/c2ccc([N+](=O)[O-])cc2)n1CCCO | -7% | -29% | ? | ? | 47%
COc1ccc(-c2csc(NC(=O)c3ccc(OCC(=O)N4CCOCC4)c(OC)c3)n2)cc1OC | ? | 14µM* | -4% | -82* | 435%

High-throughput results: PubChem, National Center for Advancing Translational Sciences (NCATS)
